A number with no mark means an inactive call.
These compounds were tested on Vero E6 infected with SARS-CoV-2 (assay: inhibition of SARS-CoV-2 cytopathic effect; higher = more antiviral protection, active = above 15). Settings: 833.33 nM; 48 h.

Structure (SMILES)	inhibition of SARS-CoV-2 cytopathic effect
COc1cc(C(=S)N2CCOCC2)ccc1O [vanitiolide]	2.4%
Cc1cc(-c2nc(-c3ccc(OC(F)(F)F)cc3)no2)nn1Cc1ccnc(N2CCN(C3CC3)CC2)c1	0.7%
FC(F)(F)C(F)(F)C(F)(F)C(F)(F)C(F)(F)C(F)(F)C(F)(F)C(F)(F)Br [perflubron]	-1.6%
C1CCC(C(CC2CCCCN2)C2CCCCC2)CC1 (stereo not given) [perhexiline]	0.87%
COc1ccc(-c2cc(C(F)F)nn2-c2ccc(S(N)(=O)=O)cc2)cc1F [deracoxib]	2.29%
CN(C)CC[C@@]1(c2ccc(Cl)cc2)Cc2ccccc2C(=O)O1 (racemic)	-2.86%
O=C1NC(O)CCN1[C@@H]1O[C@H](CO)[C@@H](O)[C@H]1O (stereo not given in full) [tetrahydrouridine]	-0.67%
O=C1C[C@@H]2OCC=C3CN4CC[C@]56c7ccccc7N1[C@H]5[C@H]2[C@H]3C[C@H]46 [strychnine]	3.93%
CCCCCS(=O)(=O)CCCCCCCCCCn1c(-c2ccc(O)cc2)c(C)c2cc(O)ccc21	-1.6%
CCCCCCCCCCCC(=O)O [lauric-acid]	-1.45%
C[C@H]1O[C@@H](Oc2c(-c3cc(O)c(O)c(O)c3)oc3cc(O)cc(O)c3c2=O)[C@@H](O)[C@@H](O)[C@@H]1O [myricitrin]	-1.02%
CC1=CC(=C(c2ccc(N)cc2)c2ccc(N)cc2)C=CC1=N [basic-fuchsin]	-0.79%
C[C@@H](N)[C@H]1CC[C@H](C(=O)Nc2ccncc2)CC1	2.02%
CC(CCc1ccc(O)cc1)NCC(O)c1ccc(O)cc1 (stereo not given) [ractopamine]	-0.11%
Cc1ccc(C)c([C@H](O)CNC(C)C)c1 [benzenemethanol,-2,5-dimethyl-[[(1-methylethyl)amino]methyl]]	0.15%
CC(C)c1cc(-c2ccc(F)c3ccccc23)nc(N)n1	-3.71%
Clc1cccc(-n2nnnc2NCc2ccccc2Oc2ccccn2)c1Cl	0.18%
CC(=O)Oc1ccc(C(c2ccc(OC(C)=O)cc2)c2ccccn2)cc1 [bisacodyl]	1.04%
Clc1ccc(CO/N=C(\Cn2ccnc2)c2ccc(Cl)cc2Cl)c(Cl)c1 [oxiconazole]	0.68%
O=C1C=C2C=C[C@@H]3C[C@@]2(O1)[C@H]1CCCCN31 [securinine]	7.21%

Structure (SMILES)	inhibition of SARS-CoV-2 cytopathic effect
CC[C@H](C)n1cc(C)c2c(C(=O)NCc3c(C)cc(C)[nH]c3=O)cc(-c3ccc(N4CCNCC4)nc3)cc21	1.5%
c1ccc2c(c1)CCCc1cc(NCCN3CCOCC3)nnc1-2	1.51%
CNC1CC(N)C(O)C(OC2OC(CO)C(O)C3OC4(OC(C(N)CO)C(O)C(O)C4O)OC23)C1O (stereo not given) [Hygromycin B]	-1.13%
Oc1cc(O)cc(/C=C/c2ccc(O)c(O)c2)c1 [piceatannol]	0.83%
CC(C)(O)c1ccn2c(-c3ccc(F)c(-c4ccc(F)cc4C#N)c3)cnc2c1F	-1.01%
CCN(CC)CCOC(=O)C(c1ccccc1)C1CCCCC1 (stereo not given) [drofenine]	-1.42%
C[C@](O)(COc1ccc(C#N)cc1)C(=O)Nc1ccc(C#N)c(C(F)(F)F)c1 [ostarine]	-1.16%
CCCN1C[C@H](CSC)C[C@@H]2c3cccc4[nH]cc(c34)C[C@H]21 [pergolide]	0.65%
Nc1ccc2ncnc(NCCc3ccc(Oc4ccccc4)cc3)c2c1	0.25%
CC(C)Oc1ccc(Cc2ccc(NC3=NCCN3)cc2)cc1	0.98%
CC[C@@H](C(N)=O)N1CCCC1=O [levetiracetam]	0.56%
CCCCn1c(-c2ccccc2)nc(-c2ccccc2)c1CN(Cc1ccc2c(c1)OCO2)Cc1ccc2c(c1)OCO2	0.71%
CN1C(=O)/C(=C2/C(=O)Nc3ccccc32)c2ccccc21 [meisoindigo]	1.46%
CC(C)Nc1cc(-c2c[nH]c(C(=O)N[C@H](CO)c3cccc(Cl)c3)c2)c(Cl)cn1	-5.21%
O=C1NC(c2ccccc2)(c2ccccc2)C(=O)N1COP(=O)(O)O [fosphenytoin]	1.24%
CCCS(=O)(=O)Nc1ccc(F)c(C(=O)c2c[nH]c3ncc(Cl)cc23)c1F	2.16%
CC(C)C[C@@H](NC(=O)[C@H](Cc1ccccc1)NC(=O)CNC(=O)[C@@H](C)NC(=O)[C@@H](N)Cc1ccc(O)cc1)C(=O)O	2.13%
[I-].[K+] [potassium-iodide]	0.38%
CC(C)Cc1ccc([C@@H](C)C(=O)NS(C)(=O)=O)cc1 [reparixin]	0.65%
O=[N+]([O-])O[C@@H]1CO[C@H]2[C@@H]1OC[C@@H]2O [isosorbide-mononitrate]	2.64%

From the supplement of paper PMC13380429
